Sampled rows, rich in hits. Any-hit rate of the full collection: about 1.7%.
NOD2 RIPK2 PPI: inhibitors of human NOD2-RIPK2 interaction; O43353; inhibition, % at 4.98 µM; hit rate 0.38% among 360,000; CHO BLA complementation NOD2-RIPK2, CCF4 ratio; in the data active = inhibition above about 21%
TLR4 MyD88 comp: blocks binding of human TLR4 to MyD88. HeLa CL3-4 TLR4/MyD88 BLA complementation, FRET ratio. inhibition, % at 8.4 µM. AID 861. hit rate 0.18% among 200,000; in the data active = inhibition above about 25%
Myeloid diff MLP: myeloid differentiation induction. ER-HoxA9 myeloid progenitors, lysozyme-GFP differentiation, flow cytometry. calls only at 10 µM. hit rate 1% among 360,000. AID 624256;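 active = normalized GFP-positive differentiation at or above the plate's own cutoff, the solvent-only control mean plus 3 SD; inconclusive = no clear call, values can overlap the other calls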;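 also: cells exposed to compound for four days before flow analysis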
ABCB6 inh 2: human ABCB6 transporter inhibition; K562-ABCB6 porphyrin accumulation, flow cytometry, 1 h; hits give low values; fluorescence ratio to DMSO, % at 10 µM; hit rate 0.19% among 360,000;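 active = fluorescence ratio to DMSO below 75%, the collection mean minus 3 SD; inconclusive = too few cells collected in the well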;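 also: signal is porphyrin accumulated inside mitochondria; lower ratio means ABCB6 inhibition with less porphyrin fluorescence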
Target sequence (Q9NP58 whole entry, looked up): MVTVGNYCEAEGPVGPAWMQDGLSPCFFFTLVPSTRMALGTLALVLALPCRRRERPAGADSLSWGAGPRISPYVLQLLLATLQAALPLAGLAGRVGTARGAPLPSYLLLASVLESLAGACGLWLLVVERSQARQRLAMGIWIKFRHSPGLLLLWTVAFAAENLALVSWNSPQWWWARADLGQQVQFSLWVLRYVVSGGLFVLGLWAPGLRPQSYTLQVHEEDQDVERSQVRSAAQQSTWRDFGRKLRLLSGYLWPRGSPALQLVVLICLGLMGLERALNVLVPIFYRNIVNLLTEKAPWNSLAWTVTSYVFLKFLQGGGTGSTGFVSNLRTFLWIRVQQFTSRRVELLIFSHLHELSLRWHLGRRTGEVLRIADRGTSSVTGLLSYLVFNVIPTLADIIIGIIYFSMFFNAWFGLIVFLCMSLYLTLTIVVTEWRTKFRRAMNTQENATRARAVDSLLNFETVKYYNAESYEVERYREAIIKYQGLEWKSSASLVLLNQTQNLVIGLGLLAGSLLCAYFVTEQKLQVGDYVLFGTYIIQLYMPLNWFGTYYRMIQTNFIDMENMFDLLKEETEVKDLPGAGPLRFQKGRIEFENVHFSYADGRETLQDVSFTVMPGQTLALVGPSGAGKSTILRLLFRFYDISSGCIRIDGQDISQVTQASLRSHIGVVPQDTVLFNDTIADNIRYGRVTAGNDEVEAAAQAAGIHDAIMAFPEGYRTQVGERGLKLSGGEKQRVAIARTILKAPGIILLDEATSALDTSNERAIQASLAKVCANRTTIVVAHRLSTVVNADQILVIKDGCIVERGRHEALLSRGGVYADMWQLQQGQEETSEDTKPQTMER
TLR9-MyD88 inh: blocks human TLR9 binding to MyD88; CHO BLA complementation TLR9-MyD88, CCF4 FRET ratio; Q9NR96+Q99836; hit rate 0.21% among 340,000; AID 504734; inhibition, % at 4.98 µM;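 active = inhibition above the mean over all tested compounds plus 3 SD, cut at about 21% in these data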
ABCB6 inh CP1: blocks the human ABCB6 transporter | shares compounds with ABCB6 inh 2 | K562-ABCB6 porphyrin accumulation, flow cytometry, 1 h; hits give low values | ratio response (% of DMSO), % at 10 µM | 700 tested, under 10 active | AID 602430;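 active = repeat-averaged ratio response below 75% of DMSO, the collection mean minus 3 SD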;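 also: median porphyrin fluorescence at 575 nm with 488 nm excitation from mitochondria; lower ratio means less porphyrin signal so ABCB6 inhibition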
Large screens that a line does not name were inactive (follow-up assays come after a bar, where shown).

CCOc1ccc2nc(SCC(=O)NCc3ccccc3OC)[nH]c2c1	ABCB6 inh 2 72.0 (no result: TLR4 MyD88 comp) | ABCB6 inh CP1 inactive
O=C1CC(c2ccccc2)CC(O)=C1C=NCc1ccccc1Cl (centres undefined)	ABCB6 inh 2 15.0 | ABCB6 inh CP1 inactive
CC1(C(=O)NS(=O)(=O)c2cccc(OC(F)F)c2)CCN1C(=O)Cc1ccccc1 (centres undefined)	none (no result: TLR4 MyD88 comp, TLR9-MyD88 inh)
C#CCOCCOCCOCCNc1nc(N2CCN(C(=O)C([C@@H](C)CC)n3cc(C(N)Cc4ccc(O)cc4)nn3)CC2)nc(N2CCN(C(=O)[C@H](CCC(=O)O)n3cc(C(N)CO)nn3)CC2)n1 (some centres undefined)	none
CCN(CC)C(=O)CSc1nc(O)c(Cc2ccccc2)c(=O)n1-c1ccccc1	ABCB6 inh 2 57.0 | ABCB6 inh CP1 inactive
O=C(CCN1C(=O)C2C3CC(C(Br)C3Br)C2C1=O)OCC(=O)c1ccccc1 (centres undefined)	ABCB6 inh 2 71.0 | ABCB6 inh CP1 inactive
COC(=S)N/C(=N\S(=O)(=O)c1ccc(Cl)cc1)c1ccccc1	none (no result: TLR4 MyD88 comp)
Cc1ncc([N+](=O)[O-])n1CC(=O)Nc1cc(Cl)ccc1Cl	ABCB6 inh 2 10.0 (no result: TLR4 MyD88 comp) | ABCB6 inh CP1 inactive
COc1ccc2nc(SCC(=O)Nc3c(C)cccc3C)[nH]c2c1	ABCB6 inh 2 74.0 | ABCB6 inh CP1 inactive
COc1ccc(OC)c(C(C)NC(=O)Nc2ccccc2)c1 (centres undefined)	ABCB6 inh 2 72.0 | ABCB6 inh CP1 inactive
CCOc1ccc2nc(NC(=O)C3=NN(c4ccccc4)C(=O)CC3)sc2c1	ABCB6 inh 2 74.0 | ABCB6 inh CP1 inactive
Cc1ccc(-c2nc3n(n2)Cc2ccccc2-3)cc1	none
COc1ccc(C2CC(c3ccccc3)=NN2c2ccc(S(N)(=O)=O)cc2)cc1OC (centres undefined)	none
Cc1ccc(OCc2cc(C(=O)N3CCC(c4ccccc4Cl)C3)no2)cc1C (centres undefined)	none (no result: TLR4 MyD88 comp)
CCOC(=O)c1ccc(S(=O)(=O)N2CC(=O)Nc3ccccc32)cc1	ABCB6 inh 2 68.0 (no result: TLR4 MyD88 comp) | ABCB6 inh CP1 inactive
COc1ccccc1CNC(=O)COC(=O)COc1ccccc1F	ABCB6 inh 2 74.0 (no result: TLR4 MyD88 comp) | ABCB6 inh CP1 inactive
CCCCOc1ccc(C(=O)OCC(=O)Nc2cc(C)c(C)cc2[N+](=O)[O-])cc1	none
CC(C)(C)c1ccc(CC(=O)N2CCC2(C)C(=O)N2CCCCC2)cc1 (centres undefined)	none (no result: TLR4 MyD88 comp, TLR9-MyD88 inh)
CCC1CCCCN1C(=O)CSc1nnc(CNC(=O)c2c(F)cccc2Cl)o1 (centres undefined)	none (no result: TLR4 MyD88 comp)
COc1ccc(NC(=O)CN2CCC(NC(=O)C3CCCCC3)CC2)cc1	ABCB6 inh 2 68.0 | ABCB6 inh CP1 inactive
CN(C)c1ccc(NC(=O)CSc2nnc(C3CCCCC3)n2N)cc1	ABCB6 inh 2 12.0 (no result: TLR4 MyD88 comp) | ABCB6 inh CP1 inactive
COc1ccc(OC)c(-c2csc(NC(=O)CSc3ccc([N+](=O)[O-])cc3)n2)c1	none
CCSC1=N/C(=C\c2ccc3c(c2)OCO3)C(=O)S1	none
Cc1cccc(C(=O)N[C@H](C(=O)OCC(=O)NC2CCS(=O)(=O)C2)C(C)C)c1 (some centres undefined)	none
COc1ccc(NC(=O)C2CCCN2S(=O)(=O)c2ccc(C)cc2)cc1 (centres undefined)	ABCB6 inh 2 45.0 | ABCB6 inh CP1 inactive
CCOC(=O)/C=c1/s/c(=C/c2ccc3cc(OC)ccc3c2)c(=O)n1CC(=O)NCC1CCCO1 (centres undefined)	none (no result: TLR4 MyD88 comp)
CC(C)OC(=O)N(C)C[C@@H]1OCc2cnnn2CCCC(=O)N([C@H](C)CO)C[C@H]1C	none (no result: TLR4 MyD88 comp)
Cc1ccc(-c2nc(N/N=C/c3ccccc3[N+](=O)[O-])c3ccccc3n2)cc1	Myeloid diff MLP active, ABCB6 inh 2 74.0 | ABCB6 inh CP1 inactive
CCOC(=O)N1CCC(N2Cc3cccc(C(=O)NCc4ccccn4)c3C2=O)CC1	ABCB6 inh 2 73.0 | ABCB6 inh CP1 inactive
CC1CCN(CCNC(=O)CCS(=O)(=O)c2ccc(Br)cc2)CC1	ABCB6 inh 2 7.0 | ABCB6 inh CP1 inactive
COc1ccc(C(=O)OCC(=O)Nc2cc(C)c(C)cc2[N+](=O)[O-])cc1	ABCB6 inh 2 57.0 | ABCB6 inh CP1 inactive
Cc1ccc(S(=O)(=O)CCC#N)cc1	ABCB6 inh 2 19.0 (no result: TLR4 MyD88 comp) | ABCB6 inh CP1 inactive
Cc1ccn2c(NC3CCCCC3)c(-c3cccc(SC4CCCCC4)c3)nc2c1	none (no result: TLR4 MyD88 comp)
Cc1cccc(C)c1C(O)c1ncc(-c2cccc(C(F)(F)F)c2)[nH]1 (centres undefined)	none (no result: TLR4 MyD88 comp, TLR9-MyD88 inh)
c1cc2c3c(cccc3c1)-c1cnccc1-2	none (no result: TLR4 MyD88 comp)
NC(=S)Cc1nc2n(n1)Cc1ccccc1-2	ABCB6 inh 2 70.0 | ABCB6 inh CP1 inactive
COc1cccc(N2CCN(C(=O)CCCCCNc3nc(=S)[nH]c4ccccc34)CC2)c1	none
Cc1cc2oc3cc(NCCC4CCCN4C)ccc3c(=O)c2cc1C (centres undefined)	none (no result: TLR4 MyD88 comp)
CC(=O)Nc1ccc(NC(=O)CSC2=NS(=O)(=O)c3cc(Cl)ccc3N2)cc1	ABCB6 inh 2 56.0 (no result: TLR4 MyD88 comp) | ABCB6 inh CP1 inactive
CCCN(CCC)CCCNC(=O)c1cc2cc3ccc(Cl)cc3nc2o1	ABCB6 inh 2 73.0 (no result: TLR4 MyD88 comp) | ABCB6 inh CP1 inactive
COc1ccccc1C1CCN(Cc2cccc3ccccc23)CC1	ABCB6 inh 2 68.0 (no result: TLR4 MyD88 comp) | ABCB6 inh CP1 inactive
COC(=O)c1ccccc1NC(=O)c1noc2c1CC(C(C)(C)C)CC2 (centres undefined)	ABCB6 inh 2 69.0 | ABCB6 inh CP1 inactive
CC1(C(=O)NS(=O)(=O)c2ccc(C#N)cc2)CCN1C(=O)Cc1ccc(-c2ccccc2)cc1 (centres undefined)	none (no result: TLR4 MyD88 comp, TLR9-MyD88 inh) | ABCB6 inh CP1 inactive
CCOc1ccc(/C=C/c2c([N+](=O)[O-])c(=O)n(C)c(=O)n2C)cc1	none
CCN(CC(=O)Nc1ccccc1SC)Cc1nc2ccccc2c(=O)[nH]1	none (no result: TLR4 MyD88 comp)
Cc1cc(C)cc(NC(=O)c2sc3nc4n(c(=O)c3c2C)CCC4)c1	none (no result: TLR4 MyD88 comp)
C/C(=N/NC(=O)CC1N=C(Cc2ccccc2)NNC1=O)c1cccnc1 (centres undefined)	none
COc1ccc(CCNC(=O)c2nonc2N)cc1OC	none
COCCOC(=O)c1[nH]c2c(c1C)C(=O)CC(c1cc(OC)c(OC)c(OC)c1)C2 (centres undefined)	ABCB6 inh 2 71.0 (no result: TLR4 MyD88 comp) | ABCB6 inh CP1 inactive
CCc1cccc(NC(=O)c2sc3nc4n(c(=O)c3c2C)CCC4)c1	none (no result: TLR4 MyD88 comp) | ABCB6 inh CP1 inactive
CCc1cccc(C)c1NS(=O)(=O)Cc1ccccc1	none (no result: TLR4 MyD88 comp)
O=C(N1CCN(c2cccc(Cl)c2)CC1)C1(c2cccs2)CCOCC1	none
O=C1NC(=O)/C(=C/c2ccc(-c3cccc([N+](=O)[O-])c3)o2)S1	none (no result: TLR4 MyD88 comp)
CC(=O)Nc1ccccc1C(=O)C(=O)Nc1cccc(C(=O)NCC2CCCO2)c1 (centres undefined)	none
